We go through 45 sequences from publication PMC7819943, “Rice protein-binding microarrays: a tool to detect cis-acting elements near promoter regions in rice”.

Whole data set: some 68,000 sequences, median “fluorescence intensity (a.u.)” near 9,100, cut for the highest 2% near 16,000. For the sample, the highest values were picked, then their nearest neighbours and some sequences at random.

Sequence of OsWRKY34 (Q0JBA9 entry or part of it): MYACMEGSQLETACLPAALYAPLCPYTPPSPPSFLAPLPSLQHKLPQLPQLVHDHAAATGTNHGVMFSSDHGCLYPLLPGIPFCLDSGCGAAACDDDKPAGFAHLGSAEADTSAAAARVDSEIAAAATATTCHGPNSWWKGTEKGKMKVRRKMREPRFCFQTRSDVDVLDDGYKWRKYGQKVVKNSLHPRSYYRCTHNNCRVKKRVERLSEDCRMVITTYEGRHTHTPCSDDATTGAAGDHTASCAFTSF

The assay concerns the target OsWRKY34 (Oryza sativa, UniProt Q0JBA9 1-250). Briefly: protein-binding microarray (RPBM); PBS, 2% BSA, 51.3 ng/ul salmon testes DNA, 50 uM zinc acetate, 200 nM TF, 25 C, 1 h; high values mean tight binding. Particulars: protein: recombinant; tags: N-terminal polyhistidine and DsRed monomer fusion (pET32a); label: CyDye5-dUTP incorporated in the synthesized complementary strand; 3' TTTTT single-stranded linker to array surface; dsDNA, one strand shown. A digest of the protocol: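 In PBS with 2% BSA, salmon testes DNA and 50 µM zinc acetate, 200 nM protein was incubated on a custom Agilent array at 25 °C for 1 h and then washed off. The array had been made double-stranded by primer extension with Cy5-dUTP and blocked with 2% BSA. The proteins were transcription factors fused N-terminally to polyhistidine and DsRed, expressed in E. coli BL21-CodonPlus and purified on Ni–NTA. The binding signal is per-feature fluorescence intensity (arbitrary units) from an Axon 4000B scanner.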
Take “CACATGTTATTACCACCTCATTTTGCGTAAAACACTTAATCGGAGTCACCTAGTGCAG”: the binding signal is 8460 fluorescence intensity (a.u.). Take “GACGAGACCGACGCCGTCATCCTCCTTCTCACGCTACCATCGGAGTCACCTAGTGCAG”: the binding signal is 8040 fluorescence intensity (a.u.). To “TTTCATCAATTGCCTCTTGTATCAGCTACTATGCAATATACGGAGTCACCTAGTGCAG” belongs 8850 fluorescence intensity (a.u.). With “CCCGAACCCACCACCTCCGCCCATTTCCGCCTCCTCTCGACGGAGTCACCTAGTGCAG”, the binding signal was 9190 fluorescence intensity (a.u.). To “CCGCGGGCTTGGCTTGGCTGGCACCCTCTCCTTCTCGTCTCGGAGTCACCTAGTGCAG” belongs 10300 fluorescence intensity (a.u.); to “CGTCGGGGTTGGGGTTGGGGCTGGGGCCGGCGCCGACGCCCGGAGTCACCTAGTGCAG”, 13400 fluorescence intensity (a.u.). As for “TTTACAATGGTATCTATGTGTTGTTTTTGTGTGTGTGTGTCGGAGTCACCTAGTGCAG”, the binding signal was 10100 fluorescence intensity (a.u.).

With “ACTGCCCTTATCATTTCCGATTCCGTTTCCGAGAAAATATCGGAGTCACCTAGTGCAG”, the binding signal was 9240 fluorescence intensity (a.u.). Take “ACGCCATTGACTTTTTAGCAGATGTTTGACCGTTCGTTTTCGGAGTCACCTAGTGCAG”: the binding signal was 20700 fluorescence intensity (a.u.). To “CGGCGCGTACGCAGTCCACTACCACCACTTCCGCCGGCGCCGGAGTCACCTAGTGCAG” belongs 8450 fluorescence intensity (a.u.); to “GCCATTATATCTGCAGTTCTTTTCTGTGCTAAAATTTTAGCGGAGTCACCTAGTGCAG”, 17100 fluorescence intensity (a.u.). Turning to “GAGGTGACGCTGCCGCCGGCGGTGGGCGGAGTGGGAGGGGCGGAGTCACCTAGTGCAG”, the binding signal is 8390 fluorescence intensity (a.u.).

On to “GATTTAGTTTTAGTTTTTGTTTTTTTCCCACTTGGTTCTTCGGAGTCACCTAGTGCAG”, for which the binding signal is 9450 fluorescence intensity (a.u.). On to “GATTTGTATTGGTTTTAATAGTAGGGGAATTTCTATACCTCGGAGTCACCTAGTGCAG”, for which the binding signal is 8140 fluorescence intensity (a.u.). Regarding “TCCGTATTTTAATTAACGACGTCGTTGACTTTTTAACCACCGGAGTCACCTAGTGCAG”, the binding signal is 24200 fluorescence intensity (a.u.). On to “TCATCCGGTGCCTGTTGTCTCTTTCTTCTCTCTCACATACCGGAGTCACCTAGTGCAG”, for which the binding signal was 16600 fluorescence intensity (a.u.).

For the sequence “GGTGAGGTGGTGGTGGTGGTGGTCGGGAAGTGGCGGCGCCCGGAGTCACCTAGTGCAG”, the binding signal is 16100 fluorescence intensity (a.u.). Take “CTTGCTGTTACGCACCACATTGATTTACTTTCTTTTTCTTCGGAGTCACCTAGTGCAG”: the binding signal is 11600 fluorescence intensity (a.u.). On to “GCTGTGGTCATGGACAGGGGACGGGCTGGGGTCGTCGCGCCGGAGTCACCTAGTGCAG”, for which the binding signal is 8090 fluorescence intensity (a.u.).

As for “AATCCATTTCCCATTCGCCATTCCCCATCCTTATCTCTTACGGAGTCACCTAGTGCAG”, the binding signal was 8660 fluorescence intensity (a.u.). Take “AGGGGAGGTAGGTAAGAAGATTGAACAGTGGAGGGTTGTACGGAGTCACCTAGTGCAG”: the binding signal is 9840 fluorescence intensity (a.u.). “GGGGTTCGTTTTGTTTCTTGACACACGCTTGAGTCTTATTCGGAGTCACCTAGTGCAG”: the binding signal is 16900 fluorescence intensity (a.u.). As for “CGGCGGCGGCGACCGCGGGTAGGGTGGGTGGCGCGGGCCGCGGAGTCACCTAGTGCAG”, the binding signal was 9330 fluorescence intensity (a.u.).

In the case of “GCGGAGGCAGGGAGGGTTTTGGAATTTTCGGCCGCCGTTGCGGAGTCACCTAGTGCAG”, the binding signal is 10100 fluorescence intensity (a.u.). For “TAGCAACTCCGTTCTTTTTCTTCTTTTCTCTCACTCACTCCGGAGTCACCTAGTGCAG” the value was 8360 fluorescence intensity (a.u.).

Take “TTTTGTCTACTGCGCCTACCACGCCGTTGTCCACTACCTCCGGAGTCACCTAGTGCAG”: the binding signal was 10400 fluorescence intensity (a.u.).

As to “AATTTTGATAGATGTGGGATGTGTTGTAATTTGTAAATTTCGGAGTCACCTAGTGCAG”, the binding signal was 8270 fluorescence intensity (a.u.). As for “CTCCTGCTTCTCTGTTCTTTCCATTCTCCTCCTTTTTTTCCGGAGTCACCTAGTGCAG”, the binding signal is 14600 fluorescence intensity (a.u.). With “GACCTAGCTCTGCCCTTTCTTTCTGAAATAAATAATGCATCGGAGTCACCTAGTGCAG”, the binding signal is 8960 fluorescence intensity (a.u.).

For the sequence “GTACGTACAACATTGTGTATCTGTTTTGTAAGTTATTAACCGGAGTCACCTAGTGCAG”, the binding signal is 9710 fluorescence intensity (a.u.). “TACGTTTCAGTTGTGCTTGTTCGGACCTTTCGATTTCTTTCGGAGTCACCTAGTGCAG”: the binding signal was 13900 fluorescence intensity (a.u.). In the case of “GGAGAGTAGCAGTGTGGTTGATGATGGTGTTCTTGCTACTCGGAGTCACCTAGTGCAG”, the binding signal is 9890 fluorescence intensity (a.u.). With “TGCCAAGGACTGCATCTTCATCATTGCCTGGGTGTCCACCCGGAGTCACCTAGTGCAG”, the binding signal was 8700 fluorescence intensity (a.u.). As to “TTGCCGTACAATCTTGATTTGGAGATCTTCCTGGCCAACACGGAGTCACCTAGTGCAG”, the binding signal is 9120 fluorescence intensity (a.u.).

For “GGGAGGGGTGCGGCGCGGTGGCGCTGGAGCGGAGGAGCGTCGGAGTCACCTAGTGCAG”, the binding signal is 9990 fluorescence intensity (a.u.). In the case of “GTGGGAGTGGCGGTGTCGGGTCCGGAACGAAACGGCGGGGCGGAGTCACCTAGTGCAG”, the binding signal is 10300 fluorescence intensity (a.u.).

As to “GAGAGGAGGTGGTGGGAAGTGGCGGCTAGGGTTTGGGTGGCGGAGTCACCTAGTGCAG”, the binding signal is 11300 fluorescence intensity (a.u.). On to “CAGAGCAGGGGAGGGGAGGGGAGGGGATCCTGGTGAGCCTCGGAGTCACCTAGTGCAG”, for which the binding signal was 17600 fluorescence intensity (a.u.). For “TCTCTCTGGGAGGTCTCGCGGAAGGTGGTGGGGTTGGGCCCGGAGTCACCTAGTGCAG” the value was 11500 fluorescence intensity (a.u.); for “CCGTTTCGAAATGTTTACACCGTTGACTTTTTAGCACATGCGGAGTCACCTAGTGCAG”, 30100 fluorescence intensity (a.u.). With “CCCCAGCCCAGTTGGGCCCAAACTGTCCATTCCAGCCATCCGGAGTCACCTAGTGCAG”, the binding signal was 8330 fluorescence intensity (a.u.).

For the sequence “ACTCACTGTTGCCTGTTGGTTTGTTGTCAGTAGCGCTAGGCGGAGTCACCTAGTGCAG”, the binding signal was 8370 fluorescence intensity (a.u.). On to “CCCCAAAATACTCGACGCTGAACTTTCCCATCAGCTAGTACGGAGTCACCTAGTGCAG”, for which the binding signal is 8280 fluorescence intensity (a.u.). In the case of “TCCCTAAATATATGACGTTGTTGACTTTTTAAAACATTTTCGGAGTCACCTAGTGCAG”, the binding signal is 11200 fluorescence intensity (a.u.).

Consider “CTATGATTGGTCAAGTGCTGTTGCTATTTCTCTGCTGATACGGAGTCACCTAGTGCAG”, for which the binding signal is 10200 fluorescence intensity (a.u.).
